Bioassay records from PubChem.
Hits are enriched below; roughly 3.4% of the tested compounds scored in any of these assays.
GAA850 FXN act: activators of GAA850 frataxin (FXN) promoter; HEK293 lucGAA850 FXN promoter luciferase reporter, 24 h; percent of 10 µM SAHA response; activation, % at 6 µM; hit rate 0.56% among 360,000; AID 540364;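 active means activation above the average of all compounds screened plus 3 SD, cutoff fixed separately per campaign, cut at about 7.5% in these data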
AI-2 QS mod: modulators of Vibrio harveyi AI-2 quorum sensing system | Vibrio harveyi JMH597 AI-2 luminescence/OD600 ratio, 9 h; active compounds read low; strain lacks LuxN and CqsS sensors; 0 = neutral-control median | activity change, % at 7.5 µM | hit rate 0.4% among 300,000 | AID 2094; in the data active means activity change below about -75%, passing the limit was not always enough;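 further: luminescence divided by OD600 gain over 9 h not by final OD600 alone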
PG9 binder: small molecules binding HIV-1 gp120 antibody PG9; TR-FRET gp120-PG9 antibody binding; inhibition, % at 6.7 µM; hit rate 0.43% among 360,000; in the data active means inhibition above about 8.5%
HSF1 inhib: HSF1 inhibition | NIH3T3-HGL HSE-luciferase, MG132-induced, luminescence 8 h; active compounds read low | activity change, negative = inhibition, % at 7.5 µM (by protocol) | hit rate 0.77% among 300,000;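 active means more than half of replicate wells show activity change below -50%, luminescence cut by over half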;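 further: luciferase reports HSF-1 transcriptional activity via heat shock element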
SMARCA2 activ: increases SMARCA2 function in MMTV reporter cells. MG213 cells, MMTV-luciferase reporter, dexamethasone, overnight. activation, % at 9.1 µM. hit rate 1% among 370,000. AID 652017; in the data active means activation above about 7.8%
HSP90 inh: blocks HSP90-mediated luciferase refolding in reticulocyte lysate; Rabbit reticulocyte lysate, luciferase refolding luminescence, 3 h; AID 1789; inhibition, % at 5.6 µM; hit rate 0.91% among 290,000;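 active means inhibition above the screen-wide mean plus 3 SD, computed separately per campaign, cut at about 16% in these data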;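 further: inhibitors lower the luminescence because luciferase stays unfolded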
HSP90 confirm: confirmation of HSP90 inhibitors; shares compounds with HSP90 inh; rabbit reticulocyte lysate, luciferase refolding luminescence, 3 h; inhibition, % at 5.9 µM; hit rate 64% among 2,300; in the data active means inhibition above about 18%
luciferase ctr: blocks native firefly luciferase in HSP90 counter-screen | shares compounds with HSP90 inh | purified native firefly luciferase, luminescence | inhibition, % at 5.9 µM | hit rate 48% among 2,300;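 active means inhibition above the mean inhibition of all tested sample wells plus 3 SD, cut at about 10% in these data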
Target sequence (P08659 whole entry, looked up): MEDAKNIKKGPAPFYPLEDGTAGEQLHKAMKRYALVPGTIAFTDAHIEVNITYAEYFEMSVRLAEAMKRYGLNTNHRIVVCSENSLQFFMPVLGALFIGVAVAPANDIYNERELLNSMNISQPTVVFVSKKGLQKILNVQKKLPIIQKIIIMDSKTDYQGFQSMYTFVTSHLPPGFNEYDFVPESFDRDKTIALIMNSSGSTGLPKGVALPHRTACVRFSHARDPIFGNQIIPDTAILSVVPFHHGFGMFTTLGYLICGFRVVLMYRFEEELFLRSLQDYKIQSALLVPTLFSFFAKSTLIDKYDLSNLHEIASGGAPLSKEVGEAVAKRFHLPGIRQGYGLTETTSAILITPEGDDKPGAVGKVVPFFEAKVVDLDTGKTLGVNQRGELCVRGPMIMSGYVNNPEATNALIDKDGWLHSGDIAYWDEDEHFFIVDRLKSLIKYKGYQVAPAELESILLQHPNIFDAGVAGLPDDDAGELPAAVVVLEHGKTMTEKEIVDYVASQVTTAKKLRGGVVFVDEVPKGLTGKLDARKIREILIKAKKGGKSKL
Hits are given with their value; i = inactive; nt = no result shown.

SMILES	GAA850 FXN act	AI-2 QS mod	PG9 binder	HSF1 inhib	SMARCA2 activ	HSP90 inh	HSP90 confirm	luciferase ctr
O=C1C(Cl)=C(NCc2cccnc2)C(=O)c2ccccc21	i	i	i	i	i	18	i	i
Cc1ccc([N+](=O)[O-])cc1NC(=O)CSc1n[nH]c(-c2cccnc2)n1	i	i	i	-87	i	i	nt	nt
COc1ccc(-c2csc(Nc3ccc(S(N)(=O)=O)cc3)n2)cc1OC	i	i	i	i	i	23	i	i
COC(=O)c1ccc(NC(=O)c2ccc3nsnc3c2)cc1	i	i	i	i	i	68	i	i
CC(=O)c1cccc(NC(=O)C2CCCC2)c1	i	i	i	i	i	i	nt	nt
COc1ccc(S(=O)(=O)c2nnn(-c3cccc(OC)c3)c2N)cc1	i	i	i	i	i	i	nt	nt
CCNC(=O)C(C)Oc1ccc(Cl)cc1Cl (stereo unspecified)	i	i	i	i	i	i	nt	nt
COC(=O)[C@H](CC(C)C)N(CCCc1cn(Cc2ccccc2)nn1)S(=O)(=O)c1ccccc1Br	nt	nt	nt	nt	i	nt	nt	nt
COc1ccc(CNc2ccc3c(c2)ncn3C)cc1OC	i	i	i	i	i	i	nt	nt
COc1cccc(NC(=O)c2ccc3c(c2)N(C)CCS3)c1	i	i	i	i	i	i	nt	nt
COC(=O)c1sc(NC(=S)NC(=O)c2cccc(C)c2)nc1C	i	i	i	i	i	22.3	i	i
CC1=C(C(=O)OCC(C)C)C(c2ccsc2)NC(=O)N1 (stereo unspecified)	i	i	i	i	i	24	i	i
Cc1ccccc1S(=O)(=O)N1CCCc2nc(-c3ccc(F)cc3)ccc21	nt	nt	i	nt	i	nt	nt	nt
Cc1ccc(C(=O)NCC(=O)OC(C)C(=O)Nc2ccc(N3CCOCC3)cc2)s1 (stereo unspecified)	i	i	i	i	i	19.6	i	i
Cc1cc(N2CCN(S(C)(=O)=O)C[C@@H]2C)ccc1N1CCN(Cc2ccccc2)[C@@H](C)C1	nt	nt	i	nt	i	nt	nt	nt
CC1(C)C(C=C(Cl)Cl)C1C(=O)N(Cc1cccc(Cl)c1)C1CCS(=O)(=O)C1 (stereo unspecified)	i	i	i	i	i	17	i	i
O=C1OCC(CO)(CO)N=C1NNc1ccccc1[N+](=O)[O-]	i	i	i	i	i	21	i	i
Cc1nc(NC(=O)c2ccccc2)sc1-c1csc(Nc2ccc(C(=O)O)cc2)n1	i	i	i	i	i	30.9	i	i
O=C(O)c1cccc(NC(=S)NC(NC(=O)c2cccc([N+](=O)[O-])c2)C(Cl)(Cl)Cl)c1 (stereo unspecified)	i	i	i	i	i	29	75	i
Cc1ccccc1N=Cc1cccc(O)c1O	i	i	nt	i	nt	i	nt	nt
CCN(C)C(=O)CN1C(=O)C2CCCCN2C(=O)c2ccccc21 (stereo unspecified)	nt	nt	nt	nt	i	nt	nt	nt
O=c1c2ccccc2sn1-c1ccc(F)cc1	i	nt	i	nt	i	nt	nt	nt
Cc1cccc(C)c1NC(=O)Cn1c(=O)c2cccn2c2ccccc21	i	i	i	i	i	i	nt	nt
Cc1ccc(C(=O)Nc2ccc3ccccc3c2)cc1	i	i	i	i	i	69	76	69
Cc1ccoc1C(=O)Nc1ccc2ccccc2c1	i	nt	i	i	i	24	56	47
SMILES	GAA850 FXN act	AI-2 QS mod	PG9 binder	HSF1 inhib	SMARCA2 activ	HSP90 inh	HSP90 confirm	luciferase ctr
CCOCCCn1c(=NC(C)=O)c(C#N)cc2c(=O)n3ccccc3nc21	i	i	i	i	i	i	nt	nt
O=C(Nc1nc2ccccc2[nH]1)c1ccccc1	i	i	i	i	i	17.1	57.3	39.3
CC(C)C[C@@H]1COc2cc(Br)ccc2S(=O)(=O)N1Cc1cn(Cc2ccc(Cl)cc2)nn1	nt	nt	nt	nt	i	nt	nt	nt
CCOC(=O)c1[nH]c(C)c(C(=O)O)c1C	nt	nt	nt	nt	nt	i	nt	nt
COc1ccc(C(=O)c2coc3ccc(O)c(CN4CCCC4)c23)cc1	i	i	i	i	i	50	i	i
O=C(O)C1CC=CCC1C(=O)N1CCN(c2nc(-c3ccccc3)c3ccccc3n2)CC1 (stereo unspecified)	i	i	i	i	i	i	nt	nt
COC(=O)[C@]12C[C@H](CC(=O)N3CCCCC3)C(=O)N(Cc3ccc(Cl)cc3Cl)C1=C[C@H](C(C)C)O[C@@H]2C1CC1	nt	nt	nt	nt	i	nt	nt	nt
CCOC1=C2[C@H](c3ccccc3)N(S(=O)(=O)c3ccc(C)cc3)[C@H](C(C)C)[C@H]2C(C#N)(C#N)C(C#N)(C#N)C1	nt	nt	i	nt	i	nt	nt	nt
Cc1ccc(/C=N/Nc2cccc(C(=O)O)c2)s1	i	i	i	i	i	24	86	85
N#Cc1ccc(-c2nc3ccc(Cl)cn3c2Cc2ccsc2)cc1	nt	nt	i	nt	i	nt	nt	nt
CCC(C)N(Cc1ccc(OC)cc1OC)S(=O)(=O)c1cc(Br)ccc1Br (stereo unspecified)	nt	nt	i	nt	i	nt	nt	nt
O=C(Nc1ccc2c(c1)OCCO2)c1ccc(Cl)cc1Cl	i	i	i	i	i	33	40	30
Cc1ccc2nc(-c3ccc(NC(=O)C4CCCO4)cc3)[nH]c2c1 (stereo unspecified)	i	i	i	i	i	24	55	35
COC(=O)c1ccc(NC(=O)c2ccc(C)cc2)o1	i	i	i	i	i	29.6	37.5	i
O=C(Cc1cn(Cc2ccccc2)c2ccccc12)Nc1ccc(Nc2cccnc2)c(Br)c1	nt	nt	i	nt	i	nt	nt	nt
Cc1ccc(-n2c(=O)c3sccc3n(CC(=O)NCc3ccco3)c2=O)cc1	i	i	i	i	i	i	nt	nt
COC(=O)CC1C(=O)NCCN1C(=O)c1oc2c(C)c(C)ccc2c1C (stereo unspecified)	i	nt	i	nt	i	nt	nt	nt
Cc1csc(NC(=O)c2cnc3ccccc3n2)n1	i	i	i	i	i	43.4	53.0	39.7
COc1cccc(NC(=O)c2sc(NC(=O)c3ccncc3)nc2C)c1	i	i	i	i	i	78.5	79.9	41.4
Cc1ccnc(NC(=O)c2ccc([N+](=O)[O-])o2)c1	i	-252	i	i	i	i	nt	nt
CN[C@H]1C[C@H]2c3[nH]c4c(-c5ccccc5)cccc4c3CCN2C[C@H]1[C@H](C)O	nt	nt	i	nt	i	nt	nt	nt
Cc1ccc(NC(=O)CN2C(=O)S/C(=C\c3ccc(-c4cccc(C(=O)O)c4C)o3)C2=O)cc1	nt	i	nt	i	nt	25.6	24.1	i
CCc1ccc(Nc2nc3ccccc3c(=O)s2)cc1	i	i	i	i	i	i	nt	nt
CCOc1ccc2nc(NC(=O)c3ccco3)sc2c1	i	i	i	i	i	39	51	45
COC(=O)[C@]12C[C@H](CC(=O)N3CCOCC3)C(=O)N(CCC3=CCCCC3)C1=C[C@H](C1CCCC1)O[C@@H]2C	nt	nt	nt	nt	i	nt	nt	nt
c1c2c(cc3sc(N4CCCCC4)nc13)OCO2	i	i	i	i	i	25	59	52
